# Test results published in PubChem BioAssay AID492960 (National Center for Advancing Translational Sciences (NCATS), 2010).
# Results filed as inconclusive are left out. A number with no mark means an inactive call. Activity calls are given as the source filed them. The call rests on the fitted dose curve; in most records, active means well fitted curve in the direction sought with a large enough effect; inconclusive means small, poorly fitted or top-dose-only effect, or effect the other way, or another doubt; inactive means no such curve, though single readings can be large or run the other way.
# Assay: Secondary Assay for lipid storage modulators: HepG2 cell LDSA assay for probe SAR
# Details: HepG2 lipid droplet BODIPY, laser-scanning cytometry, 18-24 h; series mostly up to 46.1 µM; activity, negative = less lipid: at the top concentration
# Description: NIH Molecular Libraries Probe Production Centers Network [MLPCN] NIH Chemical Genomics Center [NCGC] MLPCN Grant: 1 R03 MH085686-01 Assay Submitter (PI): Beller, Mathias; Max-Planck-Institut fur Biophysikalische Chemie NCGC Assay Overview: Storing lipids as a reservoir for energy or the anabolism of elementary metabolites is a common feature of probably all cells and is conserved from bacteria to humans. The universal cellular lipid storage organelle is the so-called lipid storage droplet (LD). Although ubiquitous, LDs share a simple structure composed of a hydrophobic core that harbors the storage lipids, which is shielded by a droplet-specific phospholipid monolayer to which proteins are attached. The current model of LD biogenesis involves an incorporation of the lipid core into the membrane leaflets of the endoplasmic reticulum (ER) followed by a subsequent budding-like maturation of a LD, which ultimately pinches off. Once released, LD volume can increase by localized lipogenesis or fusion of existing droplet. Storage lipids are re-mobilized enzymatically by lipase activity. Lipase regulation in the adipocyte is heavily studied and involves multiple components including catecholamine signaling, the LD-associated proteins Perilipin and comparative gene identification (CGI-58) and at least two lipases named hormone sensitive lipase (HSL) and adipocyte triglyceride lipase (ATGL). LD regulation outside of the adipocyte is poorly understood and only few components are known. However, there is an urgent need to learn more about ectopic fat depots as mislocalized storage of lipids, for example in the liver or muscle, is an eminent health problem associated with insulin resistance or the metabolic syndrome.
# NCGC Assay Protocol Summary: The assay was performed with HepG2 cells, using an oleic acid feeding protocol similar to the S3 assay. We dispensed 4 uL of cells to give 700 cells/well into Greiner bio-one 1,536-well plates (black walled, clear bottom). Triacsin C (Sigma-Aldrich T-4540), an inhibitor of long-chain fatty acyl CoA synthetase that blocks synthesis of triglycerides, was used as a positive control for lipid under-storage using a final concentration of 20 uM. The orexin antagonist, SB408124 - previously identified to stimulate lipid over-storage, was used as a positive control for lipid over-storage using a final concentration of 20 uM. A total of 23 nL of compound solution of different concentrations were transferred to the assay plates using a Kalypsys pin tool equipped with a 1,536-pin array containing 10-nL slotted pins (FP1S10, 0.457-mm diameter, 50.8 mm long; V&P Scientific). One microliter of oleic acid was added (400 uM final concentration), and the plate was lidded with stainless steel rubber gasket lined lids containing pinholes. After 18-24 h incubation at […] and 95% humidity, 4 uL of the dyes BODIPY 493/503 (Molecular Probes) and the Cell Tracker Red CMTPX dye (Molecular Probes) were added to the wells to stain lipid droplets and enumerate cell number, respectively. Fluorescence was detected by excitation of the fluorophores with a 488-nm laser on an Acumen Explorer (TTP Lab Tech). The total intensity in channel 2 (500-530 nm) reflected lipid droplet accumulation. Cells were detected using channel 3 (575-640 nm) with 5-um width and 100-um depth filters. The ratio of the number of objects in PMT channel 2 over the number of objects in PMT channel 3 was also calculated. […]
Compound,"activity, negative = less lipid",Potency
CCOc1ccc(CCNC(=O)c2ccccc2)cc1OCC,-5.19%,–
CCOc1ccc(CCNC(=O)c2ccc(Oc3ccccc3)cc2)cc1OCC,33.8%,–
CCOC(=O)C1CCN(C(=O)C2(NC(=O)Nc3ccccc3Cl)CCCC2)CC1,32.5%,–
CCOc1ccc(CCNC(=O)c2ccc(C(=O)c3ccccc3)cc2)cc1OCC,15.6%,–
CCC/C=C/C/C=C/C=C/C=N/NN=O,–,0.396 µM (active)
